Reference: PubChem BioAssay AID489025 (Southern Research Specialized Biocontainment Screening …, 2010)
About 790 (34%) of roughly 2,300 compounds were called active. No rule for the calls is given here. This is one part of the list. Results with a measured potency or affinity are listed apart.

experiment: THP-1 cell cytotoxicity, dose response, cytotoxicity control for non-replicating M. tuberculosis project (AID 489025); conditions: THP-1 cell viability; series mostly up to 40 µM; viability: at the top concentration

Row | SMILES | viability
1 | Cc1ccc(SCCC(=O)OCC(=O)NCC2CCCCC2)cc1 | 117% (inactive)
2 | Cc1ccccc1OCCC(=O)OCC(=O)NNC(=O)c1cccs1 | 109% (inactive)
3 | COc1cc(/C=N/NC(=O)c2ccncc2)ccc1OC(=O)c1cccc(F)c1 | 106% (inactive)
4 | Cc1ccc(NC(=O)C2CC2c2ccccc2)cc1 (stereo not given) | 83.2% (inactive)
5 | O=C(NNc1ccc([N+](=O)[O-])cc1)C1CC1c1ccccc1 (stereo not given) | 102% (inactive)
6 | O=C(N/N=C/c1cccc2nccnc12)c1ccncc1 | 82.7% (inactive)
7 | O=C(COC(=O)c1ccc(Br)o1)NC1CCCCC1 | 117% (inactive)
8 | O=C(N/N=C/C=C/c1cccc([N+](=O)[O-])c1)c1ccncc1 | 96% (inactive)
9 | Cc1ccc(CSCCNC(=O)c2cccc([N+](=O)[O-])c2)cc1 | 94.1% (inactive)
10 | O=C(N/N=C/c1ccccn1)c1cccc([N+](=O)[O-])c1 | 79.6% (inactive)
11 | COc1cccc(OCCNC(=O)c2cc([N+](=O)[O-])cc([N+](=O)[O-])c2)c1 | 98.9% (inactive)
12 | CC(/C=C/c1cccc([N+](=O)[O-])c1)=N\NC(=O)c1ccncc1 | 86.4% (inactive)
13 | FC(F)(F)c1ccc(-c2nnc(-c3cccnc3)o2)cc1 | 108% (inactive)
14 | CC1CCCN(CCSc2ccc(Cl)cc2)C1 (stereo not given) | 93.1% (inactive)
15 | CCC(C)(C)c1ccc(OCC(=O)Nc2ccncc2)cc1 | 117% (inactive)
16 | COc1ccc(-n2c3c(cc(C(=O)NNc4ccccc4)c2=O)C(=O)CC(C)(C)C3)cc1 | 108% (inactive)
17 | Cc1cccc(NC(=O)COC(=O)CCc2c[nH]c3ccccc23)c1 | 109% (inactive)
18 | Cc1ccc(C(C)C)c(OCC(=O)OCc2c(C)noc2C)c1 | 106% (inactive)
19 | CCOC(=O)COc1ccc(C(=O)Nc2cccc(Cl)c2C)cc1 | 108% (inactive)
20 | O=C1c2ccccc2CC1Sc1nnc(-c2ccncc2)o1 (stereo not given) | 111% (inactive)
21 | c1ccc(-c2nnc(SCc3nnc(-c4cccs4)o3)o2)cc1 | 112% (inactive)
22 | CCOC(=O)Cc1nc2cc(Cl)ccc2o1 | 104% (inactive)
23 | CCCCCCOc1ccc(N2C(=O)CC(N3CCN(C(=O)c4ccco4)CC3)C2=O)cc1 (stereo not given) | 96.9% (inactive)
24 | CC(/C=C/c1ccc2c(c1)OCO2)=N/NC(=O)C1COc2ccccc2O1 (stereo not given) | 89% (inactive)

Row | SMILES | viability
25 | Cc1ccccc1NC(=O)C1COc2ccccc2O1 (stereo not given) | 88% (inactive)
26 | O=C(Nc1cccc([N+](=O)[O-])c1)C1COc2ccccc2O1 (stereo not given) | 89.2% (inactive)
27 | CC(C)(C)c1ccc2c(c1)OC(C(=O)N/N=C\c1ccccn1)CO2 (stereo not given) | 114% (inactive)
28 | CC(C)NC(=O)C1COc2ccccc2O1 (stereo not given) | 85.2% (inactive)
29 | O=C(Nc1cccc(Cl)c1)C1COc2ccccc2O1 (stereo not given) | 81% (inactive)
30 | COc1ccc(NC(=O)C2COc3ccccc3O2)cc1 (stereo not given) | 111% (inactive)
31 | O=C(Nc1ccc([N+](=O)[O-])cc1)C1COc2ccccc2O1 (stereo not given) | 92.3% (inactive)
32 | CN1CCC(O)(c2ccccc2)C(C(=O)c2ccccc2)C1 (stereo not given) | 93.6% (inactive)
33 | COc1cccc(NC(=O)COC(=O)Cc2ccc(Br)cc2)c1 | 122% (inactive)
34 | COc1ccc(OCCC(=O)OCC(=O)Nc2ccc(Br)cc2)cc1 | 107% (inactive)
35 | Cn1ccsc1=NC(=O)c1ccccc1F | 98.2% (inactive)
36 | Cc1ccccc1C(=O)NNc1ccc([N+](=O)[O-])cc1 | 112% (inactive)
37 | CC(C)(C)Sc1ccc2nc3c(n2c1)CCCC3 | 77.6% (inactive)
38 | COc1ccc(N=Cc2nc(-c3ccccc3)oc2OC(C)=O)cc1 | 103% (inactive)
39 | CCCOc1ccc(N2C(=O)CC(N3CCCC(C(=O)N4CCCC4)C3)C2=O)cc1 (stereo not given) | 128% (inactive)
40 | Cc1ccc(C2=NN(C)c3nc4ccccc4n3C2)cc1 | 77.3% (inactive)
41 | COc1cccc(C(=O)OCC(=O)c2ccc(Br)s2)c1OC | 112% (inactive)
42 | O=C(COC(=O)c1ccccc1)NC12CC3CC(CC(C3)C1)C2 | 90.6% (inactive)
43 | C=CCN1C(=O)C2(NNc3ccccc3O2)c2ccccc21 (stereo not given) | 75.5% (inactive)
44 | O=C(NCCC1=CCCCC1)c1coc(=O)c(Br)c1 | 107% (inactive)
45 | COc1ccc(C2=Nc3ccccc3OC2)cc1 | 94.8% (inactive)
46 | Cc1ccc(N2C(=O)CC(Sc3nccc(C)n3)C2=O)cc1 (stereo not given) | 94.9% (inactive)
47 | COC(=O)c1ccc(Cn2cc(C(F)(F)F)cc([N+](=O)[O-])c2=O)cc1 | 111% (inactive)
48 | COc1ccc(C(=O)OCn2nnc3ccccc3c2=O)cc1[N+](=O)[O-] | 107% (inactive)

Row | SMILES | viability
49 | Cc1cccc(C)c1NC(=O)COC(=O)CCc1c[nH]c2ccccc12 | 126% (inactive)
50 | C=C[C@]1(C)C=C2CCC3[C@](C)(CCC[C@@]3(C)C(=O)O)C2CC1 (stereo not given in full) | 104% (inactive)
51 | Cc1nnc(C)n1/N=C/c1cc(Br)cc(Br)c1O | 77.9% (inactive)
52 | Oc1c(Br)cc(Br)cc1/C=N/c1nccs1 | 97.5% (inactive)
53 | Cc1ccc(-c2nnc(SCC#CCOC(=O)c3ccco3)o2)cc1 | 103% (inactive)
54 | CCOC(=O)COc1ccc2c(c1)c(C(=O)OCC)c(C)n2CC | 99.8% (inactive)
55 | O=C(N/N=C/c1ccc[nH]1)c1cccnc1 | 119% (inactive)
56 | COc1ccc(OCC(=O)NNC(=O)c2ccccn2)cc1 | 104% (inactive)
57 | O=C(Nc1ccccc1N1CCCC1)c1cccc(F)c1 | 105% (inactive)
58 | O=C(COc1ccc(Cl)cc1)NNC(=O)c1ccccn1 | 108% (inactive)
59 | O=C(Nc1ncccc1O)c1ccc(Oc2ccccc2)cc1 | 90.7% (inactive)
60 | COC(=O)c1ccc(OCC(=O)c2cccc(OC)c2)cc1 | 108% (inactive)
61 | COc1cccc(NC(=O)c2ccc(C(=O)c3ccccc3)o2)c1 | 85.4% (inactive)
62 | CCc1ccc(NC(=O)C(=O)NNC(=O)COc2cccc(OC)c2)cc1 | 91.4% (inactive)
63 | Brc1ccc(CSc2nnc(-c3ccco3)o2)cc1 | 85.3% (inactive)
64 | COc1ccc([C@@]2(O)c3c(ccc(CC=C(C)C)c3O)NC(=O)[C@@H]2OC)cc1 | 95.8% (inactive)
65 | CCCOC(=O)NC1CCS(=O)(=O)C1 (stereo not given) | 95.1% (inactive)
66 | Cc1ccc(Sc2ccc(C=C3C(=O)N(C)C(=O)N(C)C3=O)o2)cc1 | 96.4% (inactive)
67 | CCc1ccc(N2C(=O)CC(N3CCC(C(=O)OC)CC3)C2=O)cc1 (stereo not given) | 109% (inactive)
68 | CCOC(=O)c1c(C)n(C)c2ccc(OC(C)C(=O)OC)cc12 (stereo not given) | 123% (inactive)
69 | COc1ccc(CN2CCC(C(=O)Nc3ccc(Oc4cccnc4)cc3)CC2)c(C)c1C | 81.3% (inactive)
70 | O=C(COc1c(Br)cc(Br)c2cccnc12)N1CCCCC1 | 79.9% (inactive)
71 | COc1ccc(/C=N/NC(=O)c2ccncc2)cc1CN1CCOCC1 | 112% (inactive)
72 | COc1cc(OC)cc(OC(=O)c2ccc3c(=O)n4c(nc3c2)CCC4)c1 | 100% (inactive)

Row | SMILES | viability
73 | Oc1ccc(F)c2cccnc12 | 87.5% (inactive)
74 | COc1cc(NC(=O)N2CCOCC2)cc(OC)c1 | 105% (inactive)
75 | O=C(CCN1CCOCC1)c1ccc(Cl)cc1 | 87.8% (inactive)
76 | CCOC(=O)C1(CCc2ccccc2)CCN(Cc2ccccn2)CC1 | 72.8% (inactive)
77 | Cc1cccc(C2=N/C(=C\c3cccnc3)C(=O)O2)c1 | 117% (inactive)
78 | O=C(CCSc1nnc(-c2ccccc2)o1)N1CCOCC1 | 114% (inactive)
79 | Cc1cc(C)cc(OC(=O)c2cccnc2)c1 | 87.5% (inactive)
80 | O=C(OCn1nnc2ccccc2c1=O)c1ccc(N2CCOCC2)c([N+](=O)[O-])c1 | 105% (inactive)
81 | Cc1[nH]n(-c2ccccc2)c(=O)c1C=Nc1cnc2ccccc2c1 | 103% (inactive)
82 | Cc1cc(CN(C)C)c(O)c(C2(C)CCCCC2)c1 | 108% (inactive)
83 | Cc1cccc(NC(=O)COC(=O)c2cc3ccccc3oc2=O)c1 | 114% (inactive)
84 | O=C1NC(=O)C(=Cc2ccc(-c3ccc(Cl)cc3)o2)C(=O)N1 | 113% (inactive)
85 | O=C(Oc1c(-c2ccco2)oc2ccccc2c1=O)c1cccnc1 | 73.6% (inactive)
86 | O=C(CCSc1ccccc1)N1CCCC1 | 109% (inactive)
87 | O=C(CCN1CCCCCC1)c1ccccc1 | 83.7% (inactive)
88 | COc1ccc2cc(C(=O)C3CCCN(Cc4ccccn4)C3)ccc2c1 (stereo not given) | 88% (inactive)
89 | CC(C)COc1ccc(C(=O)CCN2CCCCC2)cc1 | 88.7% (inactive)
90 | CCOc1ccc(OC(=O)c2ccc3c(=O)n4c(nc3c2)CCC4)cc1 | 93.9% (inactive)
91 | COc1ccc(C(=O)CCN2CCCCCC2)cc1 | 75.2% (inactive)
92 | CC(C)Oc1ccc(C(=O)CCN2CCCCC2)cc1 | 112% (inactive)
93 | CCOc1ccc(-c2nc3ccccc3c(=O)o2)cc1 | 116% (inactive)
94 | COc1ccc(NCC(=O)N2CCCC2)cc1Cl | 87.4% (inactive)
95 | CC1C/C(=N/NC(=O)c2cccc(F)c2)c2ccc(O)cc2C1 (stereo not given) | 91.1% (inactive)
96 | CN1CCN(Cc2cc(C(C)(C)C)c(O)c(C(C)(C)C)c2)CC1 | 104% (inactive)

Row | SMILES | viability
97 | COc1cc(/C=C2\C(=O)N(c3ccc(S(N)(=O)=O)cc3)N=C2C)ccc1OC(=O)c1ccco1 | 112% (inactive)
98 | CCC(C)n1nnc2c(=O)oc3ccccc3c21 (stereo not given) | 98.7% (inactive)
99 | COc1ccc(OCC(=O)N/N=C2\CCc3ccccc32)cc1 | 115% (inactive)
100 | Cc1ccc(NC(CC(=O)c2ccccc2)C(=O)O)cc1Cl (stereo not given) | 113% (inactive)
101 | CC(NC(=O)OCc1ccccc1)c1ccccc1 (stereo not given) | 76.8% (inactive)
102 | O=C(c1cccc2cccc(O)c12)N1CCCCC1 | 113% (inactive)
103 | CCc1ccc(C(=O)NC2CCCCC2)s1 | 101% (inactive)
104 | CC(C)(NO)/C(=N\O)c1ccccc1 | 92.4% (inactive)
105 | Cc1c(Cl)cccc1NC(=O)C1COc2ccccc2O1 (stereo not given) | 110% (inactive)
106 | O=S(=O)(CCN1CCN(c2ccccn2)CC1)c1ccc(Cl)cc1Cl | 107% (inactive)
107 | O=C1NC(=O)C(=Cc2ccc(Oc3ccc([N+](=O)[O-])cc3)cc2)C(=O)N1 | 103% (inactive)
108 | O=C1NC(=O)N(Cc2ccc(F)cc2)C(=O)/C1=C\c1ccc([N+](=O)[O-])s1 | 77% (inactive)
109 | COc1ccc(OC)c(N2C(=O)NC(=O)/C(=C/c3ccc([N+](=O)[O-])s3)C2=O)c1 | 92.7% (inactive)
110 | NNC(=O)COc1cccc(Oc2ccccc2)c1 | 105% (inactive)
111 | CC(C(=O)OCC(=O)c1ccccc1)N1C(=O)C2C3CCC(C3)C2C1=O (stereo not given) | 98.3% (inactive)
112 | CC1=NN(C(=O)c2csc(C)c2)C(O)(C(F)(F)F)C1 (stereo not given) | 111% (inactive)
113 | CC1=NN(C(=O)c2ccoc2C)C(O)(C(F)(F)F)C1 (stereo not given) | 92.6% (inactive)
114 | CCC(=O)c1ccc(OCC(=O)OCC(=O)c2cc(C)n(C3CC3)c2C)cc1 | 106% (inactive)
115 | Cc1ccsc1C(=O)OCC(=O)NCCC1=CCCCC1 | 87.4% (inactive)
116 | NCCCN1CCOCC1 | 100% (inactive)
117 | O=C1CC(N2CCC(C(=O)N3CCCCC3)CC2)C(=O)N1 (stereo not given) | 123% (inactive)
118 | COC(=O)c1cc(/C=C/c2ccccc2)on1 | 89.5% (inactive)
119 | COc1ccc(C(=O)CC(=O)C(=O)NCCc2cccc(C)c2)cc1 | 99.6% (inactive)
120 | O=C1NC(=O)N(Cc2ccco2)C(=O)/C1=C\c1cccn1CCOc1ccc(Cl)cc1 | 93.3% (inactive)
